In PubChem BioAssay:
A number with no mark means an inactive call. How the calls were made is not given here.

Each compound was assayed against Pantothenate synthetase (Mycobacterium tuberculosis (strain ATCC 25618 / H37Rv)) (UniProt P9WIL5) (assay: Coupled enzyme confirmation of inhibitors against recombinant Mtb PanC (AID 375;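 further: 0% = full reaction with vehicle and 100% = no enzyme background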)). Settings: coupled enzyme assay; at 10 µM, hits give high values.
Pantothenate synthetase (Mycobacterium tuberculosis (strain ATCC 25618 / H37Rv)), sequence (P9WIL5 whole entry, looked up): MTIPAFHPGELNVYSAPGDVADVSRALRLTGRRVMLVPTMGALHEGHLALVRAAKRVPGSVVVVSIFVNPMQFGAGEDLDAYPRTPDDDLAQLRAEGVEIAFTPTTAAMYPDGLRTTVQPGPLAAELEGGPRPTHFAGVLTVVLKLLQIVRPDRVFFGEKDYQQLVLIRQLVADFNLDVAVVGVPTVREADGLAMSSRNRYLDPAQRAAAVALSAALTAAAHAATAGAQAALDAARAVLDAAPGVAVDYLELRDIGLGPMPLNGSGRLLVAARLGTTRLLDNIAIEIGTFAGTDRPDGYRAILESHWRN
For `Cc1nc2c(-c3ccccc3)c(C)nn2c(C)c1CCC(=O)O`, the inhibition was 0%. Work on `Cc1noc(C(=O)Nc2ccc3c(c2)OCO3)c1Cl` yielded an inhibition of 0%. `CC(C)CN1C(=O)c2ccc(C(=O)Nc3nccs3)cc2C1=O` gave an inhibition of 0%. Compound `C/C=C/Cn1c(SCCCc2ccccc2)nc2c1c(=O)[nH]c(=O)n2C` has an inhibition of 0%. In the case of `O=C(CCNS(=O)(=O)c1ccc(Br)s1)N1CCCCC1`, the inhibition is reported as 0%. Work on `CCN(CC)C(=O)C1CCC(CNS(=O)(=O)c2cccc3cccnc23)CC1` (stereo not given) yielded an inhibition of 0%. Compound `Cc1ccc(S(=O)(=O)NC(=O)NN2CCCCCC2)cc1` has an inhibition of 4%. Work on `CCOC(=O)c1[nH]c(C)c(C(=O)N(C)C)c1C` yielded an inhibition of 0%. Work on `CC(C(=O)N1CCCCC1)n1sc2ccccc2c1=O` (stereo not given) yielded an inhibition of 0%. `Cc1cccc(OCC(=O)N2CCC(N3CCCCCC3)CC2)c1` gave an inhibition of 0%. In the case of `Cc1cc(C)n(Cc2nc3ccccc3n2C)n1`, the inhibition is reported as 0%. `Cc1ncoc1C(=O)Nc1ccccc1C(N)=O` was tested, and the inhibition was 0%. With `Cc1ccc(S(=O)(=O)Cc2ccc(C(=O)NCc3ccc4c(c3)OCO4)o2)cc1` the inhibition was 0%. With `COc1ccc(C2NC(c3ccc(OC)c(OC)c3OC)C(C)C(=O)C2C)c(OC)c1OC` (stereo not given) the inhibition was 0%. `c1ccc(CCc2nc(-c3cccnc3)no2)cc1` showed an inhibition of 0%. `CCOC(=O)c1cnc(-n2nc(C)cc2C)nc1NC(C)c1ccccc1` (stereo not given) gave an inhibition of 0%. `Cc1nc2ccc(Br)cn2c1NC(C)(C)C` was tested, and the inhibition was 0%. `CCN(C(C)=O)c1nnc(CSc2nc3ccccc3s2)s1` gave an inhibition of 5%. `CCN(Cc1nc2ccccc2c(=O)[nH]1)Cc1nc2cc(OC)c(OC)cc2c(=O)[nH]1` showed an inhibition of 0%. Work on `CCCN(C(=O)CSc1nnc(-c2ccoc2C)n1N)C1CCS(=O)(=O)C1` (stereo not given) yielded an inhibition of 0%. `CC(=O)OCC(=O)[C@@]1(O)CC[C@H]2[C@@H]3CCC4=CC(=O)C=C[C@]4(C)[C@@]3(Cl)[C@@H](Cl)C[C@@]21C` gave an inhibition of 0%. `COc1ccc2c(=O)c3c(=O)n(Cc4ccco4)c(C(C)C)nc3oc2c1` was tested, and the inhibition was 0%. For `COc1cccc(CNC(=O)C2CCN(c3cnccn3)CC2)c1`, the inhibition was 0%. Compound `O=C(O)Cn1cc(C(=O)c2ccco2)c2ccccc21` has an inhibition of 4%. Work on `CCCCCn1c(CCNC(=O)CCC)nc2ccccc21` yielded an inhibition of 0%. For `O=C(NC1CCCC1)C(c1cccs1)N(C(=O)c1ccno1)c1ccccc1` (stereo not given), the inhibition was 9%. `CN(C)S(=O)(=O)Nc1ccccc1C(N)=O` showed an inhibition of 0%. `CC[C@H](C)C(=O)O[C@H]1C[C@@H](C)C=C2C=C[C@H](C)[C@H](CC[C@@H]3C[C@@H](O)CC(=O)O3)[C@H]21` showed an inhibition of 5%. For `COCCN(CCOC)c1ncnc2c1cnn2-c1ccccc1`, the inhibition was 0%. Work on `COc1cc(C)c(N)cc1C(C)C` yielded an inhibition of 2%. `CC(=O)c1c(C)nc(C)nc1NC(=O)Cc1ccccc1` was tested, and the inhibition was 0%. Work on `Cc1cccc(N2C(=O)CC(Sc3nc(C)c4c(n3)CCCC4)C2=O)c1` (stereo not given) yielded an inhibition of 0%. `CCOc1ccc2nc(NC(=O)CSc3nc4ccccc4c(=O)n3Cc3ccco3)sc2c1` was tested, and the inhibition was 0%. `CS(=O)(=O)N(Cc1ccco1)CC(O)Cn1c2ccccc2c2ccccc21` (stereo not given) showed an inhibition of 0%. `CC(C)Oc1ccc(C2C(C(=O)c3ccco3)=C(O)C(=O)N2CCCN(C)C)cc1` (stereo not given) was tested, and the inhibition was 0%. `CCOc1cc(S(=O)(=O)N2CCC(Cc3ccccc3)CC2)c(OCC)cc1-n1cnnn1` showed an inhibition of 7%. For `CCCn1cc(SCC(=O)NCc2ccco2)c2ccccc21`, the inhibition was 3%. `CCCSc1nc(N)c(C#N)c(-c2ccc(C)cc2)c1C#N` showed an inhibition of 2%. Compound `CN(C)S(=O)(=O)c1ccc(C(=O)NCc2cccs2)cc1` has an inhibition of 4%. For `c1ccc(-c2nc3ccccc3nc2-c2ccccn2)nc1`, the inhibition was 0%.
